Hits are enriched below; roughly 19% of the tested compounds scored in any of these assays.
TDP1 block: TDP1 (human) enzyme inhibition; Q9NUW8; recombinant TDP1, AlphaScreen DNA substrate cleavage; Potency, µM (highest dose often 130 µM), for inactives: at the highest dose activity change, negative = inhibition, usual class: inhibitors; 350,000 compounds, 0.28% hits; AID 485290; note: nearly all actives have a fitted effect of over 40% in size
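Signal: AlphaScreen proximity between streptavidin donor and anti-FITC acceptor beads on intact substrate. Reaction: Tdp1 1 nM, substrate 15 nM final, 5 min RT after 15 min compound preincubation.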
RORg inh: blocks mouse ROR gamma transcriptional activity; P51450; AID 2551; 310,000 compounds, 5.4% hits; Drosophila S2 Gal4-RORgamma UAS-luciferase reporter, 20 h; Potency, µM (highest dose often 53.6 µM), inactives show top-dose activity change, negative = inhibition, actives largely listed as inhibitors; note: nearly all actives have a fitted effect of over 60% in size
Target sequence (P51450 whole entry, looked up, the tested form may be a part): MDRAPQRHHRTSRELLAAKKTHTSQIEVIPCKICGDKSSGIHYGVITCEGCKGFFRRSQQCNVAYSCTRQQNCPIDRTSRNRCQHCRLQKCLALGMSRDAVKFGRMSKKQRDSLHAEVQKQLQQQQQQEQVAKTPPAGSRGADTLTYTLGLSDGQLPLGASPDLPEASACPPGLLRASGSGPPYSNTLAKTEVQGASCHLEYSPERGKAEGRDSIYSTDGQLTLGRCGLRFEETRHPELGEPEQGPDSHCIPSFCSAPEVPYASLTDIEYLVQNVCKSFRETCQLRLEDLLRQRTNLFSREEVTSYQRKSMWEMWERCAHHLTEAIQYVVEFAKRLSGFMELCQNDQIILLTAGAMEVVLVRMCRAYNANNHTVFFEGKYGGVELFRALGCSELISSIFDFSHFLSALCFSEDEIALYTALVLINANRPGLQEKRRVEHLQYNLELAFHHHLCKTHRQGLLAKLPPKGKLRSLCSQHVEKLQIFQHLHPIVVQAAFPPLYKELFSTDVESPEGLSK
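Drosophila Schneider cells stably carrying a metallothionein-driven Gal4 DBD–ROR gamma fusion and a UAS-Photinus luciferase reporter were exposed to compound for 1 hr, then induced with copper sulfate (700 uM final) for 20 hr at ambient temperature before luminescence reading.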
DT40 TDP1 no CPT: qHTS for Inhibitors of human tyrosyl-DNA phosphodiesterase 1 (TDP1): qHTS in cells in absence of CPT | Potency, µM (titrated, usually from 46.2 µM), for inactives: at the top dose activity change, negative = growth inhibition, actives largely listed as inhibitors | AID 686978, 2013 | 420,000 compounds, 15% hits | DT40 Tdp1-/- hTDP1 cells, no CPT, ATP luminescence, 48 h; note: nearly all actives have a fitted effect of over 55% in size
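Seeded 400 DT40-hTDP1 cells/well (vehicle DMSO, no 20 nM CPT); pinned compounds; ≥48 hr at 37 °C; CellTiter-Glo luminescence as viability measure.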
Gal4-VP16 FLuc: inhibits Gal4-VP16 luciferase reporter, ROR gamma counter-screen; Drosophila S2 Gal4-VP16 UAS-luciferase, luminescence, 20 h; 310,000 compounds, 3.5% hits; Potency, µM (doses to about 53.6 µM), for inactives: at the top dose activity, negative = inhibition, most hits filed as inhibitors;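 note: Gal4-VP16 expression switched on by copper sulfate through the metallothionein promoter; nearly all actives have a fitted effect of over 50% in size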
TDP1 cell CPT: DT40-hTDP1 cell growth loss with CPT | chicken DT40 Tdp1-/-;hTDP1 cells + 20 nM CPT, ATP luminescence, 48 h | Potency, µM (highest dose often 46.2 µM), inactives show top-dose activity change, negative = growth inhibition, usual class: inhibitors | 420,000 compounds, 12% hits | AID 686979; note: nearly all actives have a fitted effect of over 55% in size
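Cell growth measured by CellTiter-Glo luminescence after a minimum 48 h, 37 C compound exposure with 20 nM CPT in Tdp1-knockout DT40 cells stably expressing hTDP1, seeded 400/well; qHTS titration format.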
* hit, by the source's call; ? = inconclusive; . = not tested or not shown; [ ] = another dose, or the depositor's remark. Calls come from the whole dose curve; as a rule, active = well fitted curve in the direction sought with a large enough effect; inconclusive = small, poorly fitted or top-dose-only effect, or another doubt; inactive = no such curve, though single readings can be large; an effect the other way counts as inactive or inconclusive. % is set by controls: 0 for no effect and ±100 for the full control effect; potency is the fitted concentration of half-maximal effect.

SMILES | TDP1 block | RORg inh | DT40 TDP1 no CPT | Gal4-VP16 FLuc | TDP1 cell CPT
CCCCCOc1ccc(CSC(=N)N)cc1[N+](=O)[O-] | 3.9% | ? | 16.4µM* | -20.9% | 14.6µM*
CCOC(=O)N1CCN(CCc2ccccc2)CC1 | . | 11.2% | -12.7% | -6.7% | 2.6%
COC(=O)/C=c1/s/c(=C(/C#N)C(=O)NCc2ccccc2)n(-c2ccccc2)c1=O | 4.6% | -9.7% | -2.8% | 6.4% | -10.9%
CS(=O)(=O)c1ccc(C(=O)NCCN2C(=O)S/C(=C\c3cccnc3)C2=O)cc1[N+](=O)[O-] | 2.7% | 5.62µM* | 4.61µM* | ? | 3.66µM*
Cc1ccc(NC(=O)CN(c2ccc(Cl)cc2)S(=O)(=O)c2cc([N+](=O)[O-])ccc2Cl)cc1 | 2.6% | 44.9% | 23.1µM* | 5.6% | ?
Cc1cc(C)c2nccc(C)c2c1 | . | . | 2.6% | . | -11.8%
Cc1ccc(CCNC(=O)c2c(C)nn(-c3ccc(F)cc3)c2-n2cccc2)cc1 | -2.8% | . | . | . | .
O=C(CNC(=O)c1ccc(Cl)cc1)OCCN1C(=O)c2ccccc2C1=O | -0.4% | . | ? | . | 0.5%
Cc1ccc(S(=O)(=O)Nc2ccccc2-c2ccccc2NS(=O)(=O)c2ccc(C)cc2)cc1 | -1.1% | 3.2% | ? | -24.1% | ?
CCn1c(=NC(=O)CS(=O)(=O)c2ccccc2)sc2cccc(OC)c21 | 0.0% | . | 13µM* | . | ?
CC(C)c1ccc(CN(C)C(=O)c2ccc(S(=O)(=O)NCc3ccco3)cc2)cc1 | 1.9%[56.1 µM] | . | 20.6µM* | . | 20.6µM*
Cc1ccccc1CSCC(=O)Nc1ccccc1Br | . | 8.3% | 18.9% | -5.3% | 0.4%
Cc1ccc(NC(=O)COC(=O)c2ccc(OC(F)F)cc2)cc1S(=O)(=O)N1CCCCC1 | . | . | -5.9% | . | ?
CCOC(=O)[C@]12CCCC=C1N(Cc1ccc(Cl)cc1Cl)C(=O)[C@H](CC(=O)NCC13CC4CC(CC(C4)C1)C3)C2 | . | . | 18.4µM* | . | ?
Cc1ccc([C@H]2C[C@@H](O)[C@H](n3cc(-c4ccc(F)cc4)nn3)CN2C(=O)C2CCCCC2)cc1 | . | . | 23.1µM* | . | ?
Cc1[nH]nc(N=CC2=C(O)CC(C)(C)CC2=O)c1-c1ccc(Cl)cc1 | 4.6% | ? | 11.6µM* | ? | 11.6µM*
COc1ccc(N(C(=O)c2ccn[nH]2)C(C(=O)NC2CCCC2)c2ccc(F)cc2)cc1 (stereo not drawn) | -2.5% | -1.3% | -17.8% | 18.8% | -23.9%
COC(=O)[C@H](C)N(Cc1ccc(Cl)c(Cl)c1)S(=O)(=O)CCN1CCN(c2ccccc2)CC1 | 1.1%[56.1 µM] | . | 18.4µM* | . | ?
COc1ccc(NC(=O)N2CCCC(c3nc(-c4ccc(OC)cc4)no3)C2)cc1 (stereo not drawn) | 2.4% | ? | ? | 8.7% | ?
COC(=O)c1ccc2nc(-c3cccc(Cl)c3)c(Cc3ccccc3)n2c1 | . | . | 10.3µM* | . | 20.6µM*
COc1ccc(S(=O)(=O)c2cn(C)c3cc(N4CCCCCC4)c(F)cc3c2=O)cc1 | 7.5% | . | 14.6µM* | . | 18.4µM*
CC(=O)NC12CC3CC(C1)CC(C(=O)OCC(=O)c1cc(C)n(C)c1C)(C3)C2 | 6.1% | . | ? | . | 16.4µM*
COC(=O)c1c(NC(=O)CC2SCC(C(=O)OC)NC2=O)sc2c1CCCC2 (stereo not drawn) | 4.0% | 0.2% | -2.7% | 1.9% | -5.2%
CCc1noc(-c2ccc(N(C)Cc3ccc(OC)cc3)c([N+](=O)[O-])c2)n1 | 14.3% | . | 5.8µM* | . | 6.51µM*
CN(C)c1nc(OCCNC(=O)COc2ccccc2Cl)nc(N(C)C)n1 | -2.5% | 0.2% | 10.3µM* | -12.0% | ?
SMILES | TDP1 block | RORg inh | DT40 TDP1 no CPT | Gal4-VP16 FLuc | TDP1 cell CPT
COc1ccc(S(=O)(=O)N2CCN(C(=O)c3cccs3)CC2)cc1 | 5.8% | 28.1% | -16.8% | -0.4% | -12.7%
CC1(C)CC(C#N)(N2CCOCC2)CCO1 (stereo not drawn) | -4.1% | -28.5% | ? | -13.6% | 2.91µM*
O=C(Nc1cc(C(F)(F)F)ccc1N1CCCCC1)c1ccc(Br)o1 | -7.7% | 18.4% | ? | -7.3% | 18.4µM*
CC(=O)N1c2ccc(S(=O)(=O)NCC3CCC(C(=O)Nc4ccc(C)cn4)CC3)cc2CC1C (stereo not drawn) | 6.1% | 15.3% | ? | -71.4% | ?
Cc1ccc(NC(=O)CSc2nc(N)c3c4c(sc3n2)CSC(C)(C)C4)cc1 | 5.6% | ? | 16.4µM* | -14.0% | 23.1µM*
COc1ccc(C)cc1Nc1nc(N)c2ccccc2n1 | 8.8% | 29.0% | ? | -1.1% | ?
OCCNc1nc2ccccc2n1CCN1CCCCC1 | -9.4%[56.1 µM] | 16.8% | 1.7% | -8.3% | -13.2%
CCC1Sc2ccccc2N(CC(=O)NCc2ccc3c(c2)OCO3)C1=O (stereo not drawn) | 5.4% | 23.5% | ? | 19.2% | ?
O=C1CCCC(O)=C1C1C2=C(CCCC2=O)OC2=C1C(=O)CCC2 | -6.0% | -5.9% | -8.5% | -8.3% | -2.7%
C[C@H](CO)N1C[C@H](C)[C@@H](CN(C)Cc2ccccc2)Oc2c(NC(=O)Cc3ccccc3)cccc2C1=O | 3.5% | . | 10.3µM* | . | 14.6µM*
COc1cc2c(NC3CCN(C)CC3)nc(N3CCCCC3)nc2cc1OCCOCCN(C)C | . | . | ? | . | 11.2µM*
COc1ccccc1CCC(=O)OCC(=O)Nc1cc(S(=O)(=O)N2CCOCC2)ccc1C | . | . | -9.9% | . | -25.2%
Cc1ccnc(NC(=O)CNC(=O)C23CC4CC(CC(C4)C2)C3)c1 | . | . | 1.1% | . | -2.6%
Cc1ccc(S(=O)(=O)N(CC(=O)NCCSCc2ccco2)c2cc(C)ccc2C)cc1 | . | . | ? | . | 15.8µM*
CCOc1ccc2nc(NC(=O)CSc3ccc(Cl)cc3)sc2c1 | -2.3% | 11.2µM* | ? | ? | ?

High-throughput results (PubChem BioAssay)
